The list is not random: actives were taken first. Their share in the collection is about 3.2%.
Nrf2 ARE act – activators of Nrf2 (ARE) signaling; AREc32 ARE-luciferase reporter (MCF7-derived line), luminescence, 24 h; AID 624171; Potency, µM (doses to about 46.1 µM), without a hit: at the highest dose activation, usual class: activators; 410,000 tested, 0.31% active; note: potency is the fitted concentration of half-maximal effect; % of control where 0% means no effect; nearly all actives have a fitted effect of over 65% in size
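Quantitative high-throughput format: AREc32 reporter cells, 1000 per well, received compound by pin transfer and were incubated 24 hr at 37 deg C, 5% CO2, before Steady-Glo luminescence detection.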
BRCA1 expr up – increases BRCA1 expression; MCF7-BRCA1-FFLuc reporter, luminescence, 48 h; response scale: scaled: vehicle 0%, 10 µM genistein 100%; Potency, µM (top dose mostly 46.1 µM), without a hit: at the top dose activation, most hits filed as activators; 380,000 tested, 1.1% active; note: potency is the fitted concentration of half-maximal effect; nearly all actives have a fitted effect of over 80% in size
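Luminescence from a BRCA1-driven firefly luciferase in MCF7 cells was read after 48 h compound exposure at 37 C. Data normalized against DMSO and a 10microM genistein activation control, then curve-fitted across the titration.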
IL-2 act – IL-2 activation. IL-2 activation reporter assay, cell-based qHTS; stimulated with anti-CD3/CD4/CD28 beads; in transgenic mouse T cells. activation, % (series mostly up to about 46 µM). 360,000 tested, 0.065% active. AID 652025; in the data active = activation above about 50%; inconclusive = mostly about 30% to 49%; note: 0% is about no effect
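EGFP and DsRed fluorescence is measured by plate cytometry in unstimulated transgenic mouse T cells exposed to compound for 60 minutes, then stimulated 18 hours at 37 degrees C with anti-CD3/anti-CD4 beads plus anti-CD28.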
p53 reactivator – restores transcriptional activity of mutant p53 | H1299 p53-A138V BP100-luciferase reporter, luminescence, 24 h | 320,000 tested, 0.063% active | Potency, µM (series often up to 92.2 µM), for inactives: top-dose activity change, positive = activation, most hits filed as activators; note: potency is the fitted concentration of half-maximal effect; % of control where 0% means no effect; nearly all actives have a fitted effect of over 45% in size
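p53-null H1299 cells stably carrying temperature-sensitive p53-A138V and a BP100-luciferase reporter were pinned with compounds (4-point, 1:5 series) and held 24 hrs at 37 deg C. Luminescence was read 10 min after detection reagent.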
A549 viability – A549 cytotoxicity, counter-screen for Nrf2 inhibitors; Potency, µM (titrated, usually from 46 µM), for the others: top-dose activity change, negative = cytotoxicity, usual class: inhibitors; 390,000 tested, 0.16% active; A549 ARE-Fluc cells, CellTiter-Fluor viability, 18-24 h; AID 504648; note: potency is the fitted concentration of half-maximal effect; % is set by controls: 0 for no effect and ±100 for the full control effect
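Cytotoxicity counterscreen: CellTiter-Fluor fluorescence was measured in A549 ARE_Fluc cells after 18-24 h of compound exposure in a concentration series. The subsequent BugLite luminescent read reports ARE-luciferase activity.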
Nrf2 block – inhibitors of Nrf2 signaling. A549 ARE-Fluc reporter, luciferase luminescence, 18-24 h. Potency, µM (titrated, usually from 46 µM), inactives show top-dose activity change, negative = inhibition, hits mostly inhibitors. 360,000 tested, 2.1% active; note: potency is the fitted concentration of half-maximal effect; % is set by controls: 0 for no effect and ±100 for the full control effect; nearly all actives have a fitted effect of over 60% in size
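Two sequential reads on A549 ARE_Fluc cells exposed to compound for 18-24 h: a CellTiter-Fluor fluorescence read for viability, then a luciferase luminescence read for Nrf2/ARE activity.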
Numbers without * were called inactive; u = inconclusive; x = not tested or not shown; [ ] = another dose, or the depositor's remark. Unless noted, calls come from the whole dose curve; as a rule, active = well fitted curve in the direction sought with a large enough effect; inconclusive = small, poorly fitted or top-dose-only effect, or another doubt; inactive = no such curve, though single readings can be large; an effect the other way counts as inactive or inconclusive.

SMILES	Nrf2 ARE act	BRCA1 expr up	IL-2 act	p53 reactivator	A549 viability	Nrf2 block
Cc1cccc(-c2nnc(-c3ccccc3)o2)c1	11.2µM*	71.7%	-1.9	11.2µM*	15.9%	x
COc1ccc(CNC(=O)CCCN2C(=O)COc3ccc(C)cc32)cc1	0.6%	x	x	x	4.2%	-3.1%
Cc1ccc(C(=O)O/N=C/c2c(N3CCOCC3)n(C)c3ccccc23)cc1	-0.9%	-86.1%	-1.6	-0.4%	-1.1%	u
CCC(C)Nc1nc(N)c([N+](=O)[O-])c(Nc2ccccc2OC)n1 (centres undefined)	5.1%	-11.7%	4.8	-7.0%	u	14.6µM*
COc1ccc(-c2cnc(SCC(=O)Nc3ccc4c(c3)OCO4)n2Cc2ccco2)cc1	7.5%	-19.6%	-0.4	0.9%	-12.5%	u
NC(=O)c1ccsc1NC(=O)COC(=O)Cc1cccc2ccccc12	1.0%	5.4%	-0.6	-1.1%	-17.3%	4.11µM*
C=C(C)CNC(=O)CCc1nnc(C2(c3ccc(Cl)cc3)CCC2)o1	6.4%	29.5%	-3.1	8.7%	0.0%	15.2%
Cc1ccc(CN(Cc2cc3cc4c(cc3[nH]c2=O)OCCO4)Cc2nnnn2Cc2ccco2)cc1	4.7%	-63.3%	-0.3	-3.6%	u	25.9µM*
CNC(=O)COC(=O)/C=C/c1ccco1	23.8%	20.4%	2.0	-0.6%	2.5%	-18.3%
O=C(NCCOc1ccccc1Cl)c1ncn[nH]1	0.3%	1.2%	-4.3	6.4%	0.7%	10.5%
COc1ccc(Cl)cc1NC(=O)c1cn(C2CCCC2)c(=O)c2c1c1ccccc1n2C	0.6%	x	x	x	1.9%	53.3%
CCOC(=O)c1ccc(NC(=O)CSc2nccn2C)cc1	0.7%	83.1%	-2.8	29.5%	-8.1%	-12.6%
CCOc1ccc(Br)cc1S(=O)(=O)Nc1cccc(-c2ccc(OC)nn2)c1	5.9%	x	x	x	4.2%	x
Clc1ccc(OCc2nc(-c3ccncc3)no2)c(Br)c1	2.7%	3.98µM*	-1.0	u	1.4%	0.0%
c1ccc(-c2noc(-c3cccc4ccccc34)n2)cc1	1.58µM*	52.2%	-0.8	u	11.1%	u
CC(C)C(=O)Nc1ccc(-c2csc(-c3ccccc3)n2)cc1	0.2%	5.01µM*	-3.9	12.3%	0.5%[1.84 µM]	19.3%
COc1cc(C=O)ccc1OCCOc1ccccc1[N+](=O)[O-]	12.6µM*	u	-0.2	u	6.6%	2.2%
O=C(NC(=S)Nc1cccnc1Cl)c1ccco1	12.6µM*	10µM*	0.4	22.1%	14.1%	u
Fc1ccc(Nc2c(-c3c[nH]c4ccccc34)nc3ccccn23)cc1	u	x	x	x	-10.3%	u
O=c1[nH]c(O)c(/C=C2\C=Nc3ccc(Br)cc32)[nH]1	10µM*	-25.8%	-0.4	-83.1%	-5.7%	19.1%
Fc1cccc(CSc2ccc(-c3ccco3)nn2)c1	21.0%	u	0.2	u	2.6%	27.6%
COc1ccc(OC)c(CCNC(=O)CCc2cn(Cc3cc(C)ccc3C)c3ccccc23)c1	0.6%	x	x	x	-0.5%	u
CCc1ccc(NC(=O)C(=O)NCCc2sc3nc(-c4ccc(OC)cc4)nn3c2C)cc1	0.1%	x	x	x	-1.2%	x
O=C(CCCCCBr)N1CCC(CC2CC(c3ccc(Cl)cc3)=NO2)(C(=O)NCC2CCCCC2)CC1 (centres undefined)	4.2%	28.1%	63.4*	x	-2.5%	17.5%
Cc1ccc2c(c1)nnn2C1CCN(CC(=O)N(c2ccccc2)c2ccccc2)CC1	2.3%	-21.4%	-0.8	-4.9%	u	14.6µM*
Cc1ccc(NC(=O)CCC(=O)c2cccs2)c(Br)c1	3.3%	6.31µM*	-3.3	11.1%	-0.6%	27.4%
CCOCCCNC(=O)c1ccc(-n2c(-c3ccccc3)cc3c2CCCCC3)cc1	u	x	x	x	-2.3%	18.4µM*

High-throughput results from PubChem.
